# From the supplement of paper PMC11732987, “Enantioselective OTUD7B fragment discovery through chemoproteomics screening and high-throughput optimisation” (Communications Chemistry, 2025)
# Values without a mark were called inactive.
# Experiments:
# Test in all cases: log2 ratio of Biotin-Ahx-Ub-VS probe labelling (fragment/DMSO); higher = less target engagement (more negative = stronger competition), active = hit call of the paper (q ≤ 0.05, log2 ratio ≤ -1)
# Conditions in all cases: compound concentration: 200 uM; treatment time: 3 h
# [1] = biological target: T1, ALG13 (UniProt Q9NP73)
# T1 sequence (whole entry): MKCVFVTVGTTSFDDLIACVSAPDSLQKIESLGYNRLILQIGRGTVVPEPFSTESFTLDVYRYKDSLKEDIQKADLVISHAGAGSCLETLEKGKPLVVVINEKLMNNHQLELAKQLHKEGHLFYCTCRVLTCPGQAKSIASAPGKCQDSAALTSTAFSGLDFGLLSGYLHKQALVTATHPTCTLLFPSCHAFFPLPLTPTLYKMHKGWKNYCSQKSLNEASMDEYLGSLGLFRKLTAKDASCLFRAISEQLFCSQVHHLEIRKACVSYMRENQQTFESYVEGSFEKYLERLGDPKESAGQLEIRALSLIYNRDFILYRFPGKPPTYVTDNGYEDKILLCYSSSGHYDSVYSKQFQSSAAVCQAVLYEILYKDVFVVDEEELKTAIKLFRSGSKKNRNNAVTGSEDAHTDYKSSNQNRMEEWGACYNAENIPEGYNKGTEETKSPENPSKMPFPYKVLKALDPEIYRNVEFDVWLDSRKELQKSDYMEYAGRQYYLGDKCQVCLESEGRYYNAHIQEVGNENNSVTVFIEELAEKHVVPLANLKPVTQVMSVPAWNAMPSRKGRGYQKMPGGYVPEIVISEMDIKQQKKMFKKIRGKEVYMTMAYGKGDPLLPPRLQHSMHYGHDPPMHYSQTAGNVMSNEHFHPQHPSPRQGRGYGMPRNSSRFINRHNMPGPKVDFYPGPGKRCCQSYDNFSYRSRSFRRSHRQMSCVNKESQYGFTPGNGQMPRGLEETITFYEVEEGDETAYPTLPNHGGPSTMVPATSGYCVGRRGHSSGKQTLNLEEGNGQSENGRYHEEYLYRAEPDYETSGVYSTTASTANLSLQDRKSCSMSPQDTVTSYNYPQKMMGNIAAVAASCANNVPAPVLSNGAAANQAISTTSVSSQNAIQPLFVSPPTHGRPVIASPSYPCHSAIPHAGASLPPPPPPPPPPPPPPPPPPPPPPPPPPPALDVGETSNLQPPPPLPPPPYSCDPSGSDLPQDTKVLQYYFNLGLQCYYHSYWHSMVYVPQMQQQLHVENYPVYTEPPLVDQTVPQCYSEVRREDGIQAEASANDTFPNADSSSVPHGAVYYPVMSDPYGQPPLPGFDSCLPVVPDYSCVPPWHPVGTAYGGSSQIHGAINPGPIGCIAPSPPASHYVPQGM
# How it was run: (§1)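 Fragment (200 µM) or vehicle was incubated for 3 h with triplicate HEK293T lysate samples of 495 µg, which were then treated with Biotin-Ahx-Ub-VS at 0.5 µM final for 1 h. Labelled DUBs were enriched on NeutrAvidin, digested with LysC and trypsin, and analysed by diaPASEF LC-MS/MS. Values are average log2 fragment/vehicle ratios from an unpaired t-test on global-median-normalised Spectronaut label-free quantities, using proteins with ≥2 unique peptides.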
# [2] = biological target: ATXN3 (UniProt P54252)
# Sequence of ATXN3 (P54252 whole entry): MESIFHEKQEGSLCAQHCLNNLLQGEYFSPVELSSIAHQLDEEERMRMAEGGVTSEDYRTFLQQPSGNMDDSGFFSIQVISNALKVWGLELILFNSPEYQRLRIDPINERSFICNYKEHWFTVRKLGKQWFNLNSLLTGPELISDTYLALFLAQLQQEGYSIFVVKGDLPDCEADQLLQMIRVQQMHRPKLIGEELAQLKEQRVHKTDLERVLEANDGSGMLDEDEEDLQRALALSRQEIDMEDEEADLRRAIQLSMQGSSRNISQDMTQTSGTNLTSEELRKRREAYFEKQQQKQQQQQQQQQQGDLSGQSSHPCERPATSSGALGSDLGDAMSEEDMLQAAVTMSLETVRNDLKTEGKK
# How it was run: as §1
# [3] = biological target: T2, BAP1 (UniProt Q92560)
# T2 sequence (whole entry): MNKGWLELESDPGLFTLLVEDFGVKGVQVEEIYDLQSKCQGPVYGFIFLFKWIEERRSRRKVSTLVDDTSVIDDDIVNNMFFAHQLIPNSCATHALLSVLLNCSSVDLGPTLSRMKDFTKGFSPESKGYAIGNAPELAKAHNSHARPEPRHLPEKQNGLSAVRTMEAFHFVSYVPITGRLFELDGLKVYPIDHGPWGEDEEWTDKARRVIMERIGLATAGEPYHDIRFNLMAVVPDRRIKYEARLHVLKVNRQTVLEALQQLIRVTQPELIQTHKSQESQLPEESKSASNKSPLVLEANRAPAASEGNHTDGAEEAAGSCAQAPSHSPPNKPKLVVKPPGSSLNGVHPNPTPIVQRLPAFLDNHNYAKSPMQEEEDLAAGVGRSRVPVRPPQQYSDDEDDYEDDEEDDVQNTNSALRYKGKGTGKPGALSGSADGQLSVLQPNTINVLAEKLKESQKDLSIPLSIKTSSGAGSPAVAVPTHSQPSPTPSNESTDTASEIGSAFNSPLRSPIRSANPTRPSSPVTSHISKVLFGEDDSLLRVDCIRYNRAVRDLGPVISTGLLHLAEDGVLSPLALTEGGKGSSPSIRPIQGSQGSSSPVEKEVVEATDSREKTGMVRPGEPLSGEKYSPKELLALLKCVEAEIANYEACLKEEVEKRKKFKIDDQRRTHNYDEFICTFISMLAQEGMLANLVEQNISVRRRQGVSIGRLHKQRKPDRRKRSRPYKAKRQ
# How it was run: as §1
# [4] = biological target: EIF3F (UniProt O00303)
# Sequence of EIF3F (O00303 whole entry): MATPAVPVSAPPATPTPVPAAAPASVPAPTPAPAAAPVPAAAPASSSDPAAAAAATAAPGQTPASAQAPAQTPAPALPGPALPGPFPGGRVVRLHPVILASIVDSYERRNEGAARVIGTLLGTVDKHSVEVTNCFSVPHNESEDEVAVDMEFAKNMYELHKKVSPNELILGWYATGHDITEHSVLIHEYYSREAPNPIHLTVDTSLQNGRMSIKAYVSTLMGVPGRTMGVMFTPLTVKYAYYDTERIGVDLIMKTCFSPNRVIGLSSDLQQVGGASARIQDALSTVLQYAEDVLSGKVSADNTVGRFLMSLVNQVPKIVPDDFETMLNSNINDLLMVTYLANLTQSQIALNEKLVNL
# How it was run: as §1
# [5] = biological target: EIF3H (UniProt O15372)
# Sequence of EIF3H (O15372 whole entry): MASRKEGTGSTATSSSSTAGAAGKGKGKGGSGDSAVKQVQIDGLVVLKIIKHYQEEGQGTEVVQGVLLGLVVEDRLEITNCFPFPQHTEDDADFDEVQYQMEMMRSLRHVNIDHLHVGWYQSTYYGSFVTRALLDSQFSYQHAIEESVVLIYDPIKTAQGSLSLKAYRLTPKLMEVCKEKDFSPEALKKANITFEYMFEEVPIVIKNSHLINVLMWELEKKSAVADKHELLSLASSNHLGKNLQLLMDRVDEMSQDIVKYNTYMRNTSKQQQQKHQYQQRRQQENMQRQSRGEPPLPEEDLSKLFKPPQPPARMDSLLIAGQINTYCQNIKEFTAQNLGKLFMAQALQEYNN
# How it was run: as §1
# [6] = biological target: T3, FAM105A (UniProt Q9NUU6)
# T3 sequence (whole entry): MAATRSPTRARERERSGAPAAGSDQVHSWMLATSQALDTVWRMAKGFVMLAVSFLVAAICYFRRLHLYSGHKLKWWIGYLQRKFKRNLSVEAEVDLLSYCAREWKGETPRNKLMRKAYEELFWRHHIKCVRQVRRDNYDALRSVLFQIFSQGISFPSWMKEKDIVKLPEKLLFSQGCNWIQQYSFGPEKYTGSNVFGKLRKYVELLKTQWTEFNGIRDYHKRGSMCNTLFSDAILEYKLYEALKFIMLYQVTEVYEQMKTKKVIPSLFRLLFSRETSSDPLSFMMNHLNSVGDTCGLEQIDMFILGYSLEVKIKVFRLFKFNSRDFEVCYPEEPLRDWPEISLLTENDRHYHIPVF
# How it was run: as §1
# [7] = biological target: OTUB1 (UniProt Q96FW1)
# Sequence of OTUB1 (Q96FW1 whole entry): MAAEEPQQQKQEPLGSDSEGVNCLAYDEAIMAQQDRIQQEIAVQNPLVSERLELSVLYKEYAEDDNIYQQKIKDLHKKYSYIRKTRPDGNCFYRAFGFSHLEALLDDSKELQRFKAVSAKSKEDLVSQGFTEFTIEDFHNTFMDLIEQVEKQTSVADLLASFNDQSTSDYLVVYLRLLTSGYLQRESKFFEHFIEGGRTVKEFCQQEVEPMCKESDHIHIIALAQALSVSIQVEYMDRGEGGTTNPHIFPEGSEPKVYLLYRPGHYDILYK
# How it was run: as §1
# [8] = biological target: T4, OTUD4 (UniProt Q01804)
# T4 sequence (whole entry): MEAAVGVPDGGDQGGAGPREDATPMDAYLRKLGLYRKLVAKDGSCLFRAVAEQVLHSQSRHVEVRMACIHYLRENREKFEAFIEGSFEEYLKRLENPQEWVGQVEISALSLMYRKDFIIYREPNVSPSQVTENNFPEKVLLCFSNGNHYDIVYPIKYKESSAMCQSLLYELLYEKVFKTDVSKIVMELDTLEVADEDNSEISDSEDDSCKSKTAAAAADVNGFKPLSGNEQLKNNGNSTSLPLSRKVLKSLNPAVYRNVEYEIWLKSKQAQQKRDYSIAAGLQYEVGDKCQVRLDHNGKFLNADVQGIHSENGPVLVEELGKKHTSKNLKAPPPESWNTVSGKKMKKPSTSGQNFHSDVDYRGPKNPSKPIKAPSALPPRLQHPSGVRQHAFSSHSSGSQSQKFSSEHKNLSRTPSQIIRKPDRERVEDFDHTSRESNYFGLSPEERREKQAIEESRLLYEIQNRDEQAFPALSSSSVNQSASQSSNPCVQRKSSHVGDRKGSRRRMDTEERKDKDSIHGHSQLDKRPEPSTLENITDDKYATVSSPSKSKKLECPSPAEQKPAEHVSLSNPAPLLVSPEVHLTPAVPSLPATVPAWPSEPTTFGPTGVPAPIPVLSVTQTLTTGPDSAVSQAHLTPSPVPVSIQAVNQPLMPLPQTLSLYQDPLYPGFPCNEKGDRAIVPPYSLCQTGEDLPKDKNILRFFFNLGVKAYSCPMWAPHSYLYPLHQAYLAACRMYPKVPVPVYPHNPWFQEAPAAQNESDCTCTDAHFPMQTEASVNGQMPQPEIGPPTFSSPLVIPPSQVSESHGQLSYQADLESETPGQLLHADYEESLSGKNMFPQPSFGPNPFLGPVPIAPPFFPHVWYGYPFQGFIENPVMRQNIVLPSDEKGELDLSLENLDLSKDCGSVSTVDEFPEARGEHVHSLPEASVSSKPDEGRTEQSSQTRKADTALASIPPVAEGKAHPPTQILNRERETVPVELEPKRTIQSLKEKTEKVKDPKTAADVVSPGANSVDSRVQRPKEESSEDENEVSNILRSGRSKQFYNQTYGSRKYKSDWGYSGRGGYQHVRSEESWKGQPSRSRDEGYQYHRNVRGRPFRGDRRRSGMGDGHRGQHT
# How it was run: as §1
# [9] = biological target: T5, OTUD5 (UniProt Q96G74)
# T5 sequence (whole entry): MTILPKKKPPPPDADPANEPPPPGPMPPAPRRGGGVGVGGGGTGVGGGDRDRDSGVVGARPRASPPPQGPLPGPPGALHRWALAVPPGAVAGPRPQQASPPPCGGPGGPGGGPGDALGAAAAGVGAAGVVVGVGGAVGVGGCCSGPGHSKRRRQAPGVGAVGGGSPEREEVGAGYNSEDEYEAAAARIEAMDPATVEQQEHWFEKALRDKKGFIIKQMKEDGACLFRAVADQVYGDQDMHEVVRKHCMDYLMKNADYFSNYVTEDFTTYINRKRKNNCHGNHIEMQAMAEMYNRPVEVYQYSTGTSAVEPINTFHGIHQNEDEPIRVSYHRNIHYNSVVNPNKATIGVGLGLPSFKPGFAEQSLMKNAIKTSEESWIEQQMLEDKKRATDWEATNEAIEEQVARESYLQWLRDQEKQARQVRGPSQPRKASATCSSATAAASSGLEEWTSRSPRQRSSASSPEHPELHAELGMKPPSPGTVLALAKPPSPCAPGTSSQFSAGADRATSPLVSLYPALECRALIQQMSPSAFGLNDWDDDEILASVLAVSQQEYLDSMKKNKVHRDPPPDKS
# How it was run: as §1
compound,measurement,setting,value
O=C(CCl)Nc1nc(-c2cccs2)cs1,log2 ratio of Biotin-Ahx-Ub-VS probe labelling,[1],0.184
same,log2 ratio of Biotin-Ahx-Ub-VS probe labelling,[2],-0.6
same,log2 ratio of Biotin-Ahx-Ub-VS probe labelling,[3],-3.09 (active)
same,log2 ratio of Biotin-Ahx-Ub-VS probe labelling,[4],-0.0224
same,log2 ratio of Biotin-Ahx-Ub-VS probe labelling,[5],0.216
same,log2 ratio of Biotin-Ahx-Ub-VS probe labelling,[6],-0.186
same,log2 ratio of Biotin-Ahx-Ub-VS probe labelling,[7],0.196
same,log2 ratio of Biotin-Ahx-Ub-VS probe labelling,[8],-0.708
same,log2 ratio of Biotin-Ahx-Ub-VS probe labelling,[9],-0.636
